CHRM1 antagonist = human CHRM1 antagonism; CHO-K1 hM1, Fluo-8 calcium fluorescence, ACh EC80 antagonist; inhibition, % at 3 µM; actives 1.3% (n = 360,000); AID 588852;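 active = percent inhibition above its own plate's cutoff, namely the mean of that plate's compound wells plus 3 SD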;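 also: peak over basal fluorescence ratio during 140 s after agonist addition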
Target sequence (P11229 whole entry, looked up): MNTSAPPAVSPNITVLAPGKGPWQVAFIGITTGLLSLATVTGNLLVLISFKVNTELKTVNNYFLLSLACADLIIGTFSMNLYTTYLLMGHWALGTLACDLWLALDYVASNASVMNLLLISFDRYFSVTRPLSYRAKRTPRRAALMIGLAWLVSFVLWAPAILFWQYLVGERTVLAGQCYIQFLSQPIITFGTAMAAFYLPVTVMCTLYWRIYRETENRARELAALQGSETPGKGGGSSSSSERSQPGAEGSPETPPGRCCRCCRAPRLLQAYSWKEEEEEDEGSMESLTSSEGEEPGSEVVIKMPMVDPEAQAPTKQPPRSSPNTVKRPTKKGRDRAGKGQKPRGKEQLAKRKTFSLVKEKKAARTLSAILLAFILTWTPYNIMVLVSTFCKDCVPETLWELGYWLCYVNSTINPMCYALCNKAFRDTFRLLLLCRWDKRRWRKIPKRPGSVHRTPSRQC
M1 ag parental = M1 agonist counterscreen hit in parental CHO-K1 cells. AID 602248. Fluo-8 calcium fluorescence; scaled to maximal ATP response, vehicle zero. actives 0.48% (n = 360,000). activation, % at 3 µM; in the data active = activation above about 15%;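 also: untransfected CHO-K1 host cells lacking M1 receptor as counterscreen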
CHO-K1 Ca antag = nonselective inhibitor or artifact in parental CHO-K1 cells | inhibition, % at 3 µM | actives 0.6% (n = 360,000) | ATP-induced calcium, Fluo-8 fluorescence;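 active = inhibition above a per-plate cutoff, the plate's mean sample inhibition plus 3 SD, cut at about 24% in these data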
M1 PAM parental = counter-screen for M1 PAMs: effect in parental CHO-K1 cells | actives 0.02% (n = 360,000) | activation, % at 3 µM | ATP EC20, Fluo-8 calcium fluorescence; 0% at ATP EC20, 100% at ATP max;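 active = activation above the run cutoff, the mean activation of all test compounds plus 3 SD, cut at about 40% in these data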;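 also: peak over basal fluorescence ratio in a 140 s read after ATP addition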
M1 PAM = positive allosteric modulators of human M1 muscarinic receptor; P11229; CHO-K1 hM1, Fluo-8 calcium fluorescence, ACh EC20; 0% = ACh EC20, 100% = maximal ACh; activation, % at 3 µM; actives 0.088% (n = 360,000); in the data active = activation above about 19%, passing the limit was not always enough
CHRM1 agonist = agonists of human M1 muscarinic receptor; CHO-K1 hM1, Fluo-8 calcium fluorescence, agonist mode; 0% DMSO, 100% acetylcholine EC100; activation, % at 3 µM; actives 0.33% (n = 360,000);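 active = activation above the run's mean compound activation plus 3 SD, cut at about 16% in these data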;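 also: peak over basal fluorescence ratio within a 140 s kinetic read after compound addition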
Numbers stand for hits; – = inactive; ! = repeats disagree. Hits are enriched below; roughly 2.4% of the tested compounds scored in any of these assays.

SMILES | CHRM1 antagonist | M1 ag parental | CHO-K1 Ca antag | M1 PAM parental | M1 PAM | CHRM1 agonist
Cn1c(O)c(/C=N/c2ncccn2)c(=O)n(C)c1=O | – | – | – | – | – | –
Cc1ccc(S(=O)(=O)NP(=O)(Oc2ccccc2)Oc2ccccc2)cc1 | – | – | – | – | – | –
COC(=O)C1=C(c2cccc(C#N)c2)C[C@@H]2CC[C@H]1N2C(=O)NCCNC(C)=O | – | – | – | – | – | –
COc1cc(CNCCc2ccc3c(c2)OCO3)ccc1O | – | – | – | – | – | –
Cc1ncoc1C(=O)NCC1=C(c2ccc(S(C)(=O)=O)cc2)C[C@@H]2CC[C@H]1N2Cc1ccco1 | – | – | – | – | – | –
CS(=O)(=O)c1ccc(C2=C(CNC(=O)c3ccncc3)[C@H]3CC[C@@H](C2)N3Cc2ccccc2)cc1 | – | – | – | – | – | –
N/C(=N\[N+](=O)[O-])N1CCN(C(=O)c2ccccn2)CC1 | – | – | – | – | – | –
O=c1[nH]c(=S)n(Cc2ccc(F)cc2)c(O)c1/C=N/N1CCCCC1 | – | – | – | – | – | 27.2
CC(CC(C#N)(c1ccccc1)c1ccccc1)N(C)C (configuration not stated) | 102 | – | – | – | – | –
O=C(c1ccc(CS(=O)(=O)c2ccccc2)o1)N1CCC2(CC1)OCCO2 | – | – | – | – | – | –
CCCCc1nc(N2CCNCC2)c(C#N)c2c1CSC(C)(C)C2 | 54 | – | – | – | – | –
Nc1ncnc2c1ccn2[C@@H]1O[C@H](CO)[C@@H](O)[C@H]1O | – | – | – | – | – | –
OC(c1ccccc1)(c1ccc(Cl)cc1)C1CN2CCC1CC2 (configuration not stated) | 99.7 | – | – | – | – | –
COC(=O)C1=C(N)Oc2c(c(=O)oc3ccccc23)C1c1cccnc1 (configuration not stated) | – | – | – | – | – | –
OC(Cn1c2ccccc2c2ccccc21)C[n+]1cccc2ccccc21 (configuration not stated) | 63 | – | – | – | – | –
CCOC(=O)C(O)(c1ccc(NC(=S)NC(=O)c2ccc(Cl)cc2Cl)cc1)C(F)(F)F (configuration not stated) | – | – | – | – | – | 21
C[N+](C)(N)CCOC(=O)C(O)(c1ccccc1)C1CCCCC1 (configuration not stated) | 100 | – | – | – | – | –
CC1=C(C/C(C)=C/c2ccccc2)/C(=C/CO)[C@@H]2OC(=O)O[C@]2(C)C12CC2 | – | – | – | – | – | –
CCC1(C)OC(c2ccccc2)=C/C(=C/C=C2C(=O)NC(=O)NC2=O)O1 (configuration not stated) | – | – | – | – | – | 23.3
CC(C)S(=O)(=O)N1Cc2ccccc2-n2nncc2C1 | 47 | – | – | – | – | –
N#Cc1c(N2CCNCC2)nc(-c2ccco2)c2c1CCCC2 | – | – | – | – | – | –
c1ccc(C(OCCN2CCNCC2)c2ccccc2)cc1 | 70 | – | – | – | – | –
COC(=O)C1=C(c2ccc3ccccc3c2)C[C@@H]2CC[C@H]1N2C(=O)N1CCC(C)CC1 | – | – | – | – | – | –
CCCC[N+]1(C)[C@@H]2CC(OC(=O)[C@H](CO)c3ccccc3)C[C@H]1[C@@H]1O[C@@H]12 (some centres not stated) | 98 | – | – | – | – | –
CC(=O)Nc1cc(C(=O)N2CCC3(CC2)OCCO3)ccc1Sc1ccc(C)cc1 | – | – | – | – | – | –
SMILES | CHRM1 antagonist | M1 ag parental | CHO-K1 Ca antag | M1 PAM parental | M1 PAM | CHRM1 agonist
CCCCCCn1c(O)c(C=Nc2c(C)n(C)n(-c3ccccc3)c2=O)c(=O)[nH]c1=O | 47 | – | – | – | – | –
CCN(CC)c1ccc(/C=C2\C(=O)NC(=S)N(c3ccc(OC)cc3OC)C2=O)o1 | – | 23 | – | – | – | –
OC(Cc1ccccc1)(c1ccccc1)C1CN2CCC1CC2 (configuration not stated) | 98.2 | – | – | – | – | –
CC1CC(OC(=O)c2ccccc2)CC(C)N1C (configuration not stated) | 42 | – | – | – | – | –
CN(C)[C@@H]1C(=O)C(C(N)=O)=C(O)[C@@]2(O)C(=O)C3=C(O)c4c(O)cccc4[C@@](C)(O)C3C[C@@H]12 (some centres not stated) | – | – | – | – | – | –
Cc1ccc(C)c(NP(=O)(Oc2ccccc2)Oc2ccccc2)c1 | 36 | – | – | – | – | –

From PubChem BioAssay
